High-throughput results as filed in PubChem.
Rows were chosen to be rich in hits. Some 5.7% of all compounds tested hit in one or more screens of this group.
ClpP mod = qHTS Assay for Activators of ClpP. ATP-dependent Clp protease proteolytic subunit (Bacillus subtilis (strain 168)), P80244. purified B. subtilis ClpP, FRET peptide cleavage, 20 min. Potency, µM (highest dose often 57.5 µM). actives 1.9% (n = 340,000); active means well fitted falling curve with a large enough effect; inconclusive means small, poorly fitted or top-dose-only effect; inactive means no such curve, though single readings can be large or run the other way; further: the source files actives as falling curves though it sought activators and does not explain the sign; nearly all actives have a fitted effect of over 65% in size
Target sequence (P80244 whole entry, looked up): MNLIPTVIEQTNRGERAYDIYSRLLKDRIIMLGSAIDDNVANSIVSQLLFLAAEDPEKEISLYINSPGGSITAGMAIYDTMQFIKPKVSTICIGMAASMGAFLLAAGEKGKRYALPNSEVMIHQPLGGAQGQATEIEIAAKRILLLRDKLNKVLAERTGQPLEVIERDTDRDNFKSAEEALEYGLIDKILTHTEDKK
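Buffer: 100 mM Tris/HCl pH8, 100 mM KCl, 0.05% low protease BSA, 2.5% glycerol, 0.01% Tween-20. ClpP 10 microg/mL final; 20 min RT; delta FRET normalized to ADEP and DMSO controls.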
D3 antag = qHTS of D3 Dopamine Receptor Antagonist: qHTS. D3R cells, DiscoveRx beta-arrestin luminescence, antagonist mode; active compounds read low. AID 652054, 2013. actives 2.5% (n = 360,000). max response, negative = inhibition, %. D(3) dopamine receptor (Homo sapiens), P35462; in the data active means max response below about -50%; inconclusive means no clear call, values can overlap the other calls
Target sequence (P35462 whole entry, looked up): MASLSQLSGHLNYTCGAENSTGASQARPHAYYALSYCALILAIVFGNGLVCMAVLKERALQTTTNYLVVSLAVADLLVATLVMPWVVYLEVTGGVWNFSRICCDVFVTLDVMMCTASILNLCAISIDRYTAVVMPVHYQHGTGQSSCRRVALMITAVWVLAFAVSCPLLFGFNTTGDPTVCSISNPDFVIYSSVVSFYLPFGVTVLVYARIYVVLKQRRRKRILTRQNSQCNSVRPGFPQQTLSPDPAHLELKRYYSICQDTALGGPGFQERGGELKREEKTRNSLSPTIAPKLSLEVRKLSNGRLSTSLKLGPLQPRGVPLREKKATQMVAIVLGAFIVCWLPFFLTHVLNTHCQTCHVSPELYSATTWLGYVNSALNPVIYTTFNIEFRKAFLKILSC
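Cells expressing the human receptor were seeded at 1500 cells/well, incubated overnight at 37 degrees C in 5% CO2, then exposed to library compounds with dopamine controls for 90 minutes at 37 degrees C before luminescent detection.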
GLP1R cytotox = qHTS of GLP-1 Receptor Inverse Agonists: Cytotox Screen; HEK293 cAMP-luciferase reporter cells, luminescence, 24 h; Potency, µM (titrated, usually from 38.3 µM), most hits filed as inhibitors; actives 0.13% (n = 410,000);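 further: loss of luciferase light is scored as toxicity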
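Step one: seed cells (200 cells/uL, DMEM with 10% Nu serum, 1% pen-strep). Step two: 12-hour incubation at 37 deg C. Step three: pin 23 nL compound, incubate 24 hr. Step four: add luciferase reagent, read luminescence 12 min later.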
DRD3 agonist = qHTS of D3 Dopamine Receptor Agonist: qHTS; D3R DiscoveRx beta-arrestin cells, luminescence, 90 min; max activation, %; actives 0.58% (n = 410,000); AID 652048, 2013; in the data active means max activation above about 30%
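Agonist-mode cell screen: cells plated at 1500/well and incubated overnight at 37 °C, then exposed to library compounds for 90 min at 37 °C. Detection reagent was added for 30–60 min at room temperature, and luminescence was read.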
GLP1R ag = qHTS of GLP-1 Receptor Agonists; actives 0.007% (n = 380,000); AID 624172, 2012; HEK293 GLP-1R CRE-luciferase, luminescence, 4-6 h; cells express a hypersensitive GLP-1R form; Glucagon-like peptide 1 receptor (Homo sapiens), P43220; Potency, µM (highest dose often 45.6 µM), actives largely listed as activators
GLP-1R inv ag = qHTS of GLP-1 Receptor Inverse Agonists (Inhibition Mode) | Glucagon-like peptide 1 receptor (Homo sapiens), P43220 | HEK293 GLP-1R CRE-luciferase, luminescence, 24 h; GLP-1R form is constitutively active | Potency, µM (titrated, usually from 38.3 µM), hits mostly inhibitors | actives 1.6% (n = 410,000) | AID 624417, 2012; further: nearly all actives have a fitted effect of over 55% in size
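Readout was luciferase luminescence, measured 12 min after detection reagent at room temperature. Beforehand, GLP-1R reporter HEK293 cells had sat 12 h, then received compounds for 24 hr at 37 deg C.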
Each line names hits and unclear results; the compound was inactive in the other large screens. Unless noted, the call rests on the fitted dose curve; in most records, active means well fitted curve in the direction sought with a large enough effect; inconclusive means small, poorly fitted or top-dose-only effect, or another doubt; inactive means no such curve, though single readings can be large; an effect the other way counts as inactive or inconclusive.

C=CCN=c1scc(C)n1/N=C/c1ccc(O)c(O)c1	DRD3 agonist 31
Cc1cc(C)nc(N2CCC(C(=O)O)CC2)n1	ClpP mod 20µM
c1ccc(N2CCN(c3nnc(Cc4cccnc4)c4ccccc34)CC2)nc1	DRD3 agonist 42
COc1ccc(-n2nc(C(=O)NCC(=O)NCC3CCCO3)c3ccccc3c2=O)c(OC)c1 (stereo unspecified)	none
Cc1cc(OC(C)C(=O)NC2CCN(Cc3ccccc3)CC2)c2c(C)cc(=O)oc2c1 (stereo unspecified)	D3 antag -62
CCOC(=O)c1c(CN2CCN(C)CC2)oc2ccc(O)cc12	D3 antag -54
COCn1c(-c2ccc(OC)c(OC)c2)nc2ccccc21	ClpP mod 28µM
CCN(Cc1ccccc1)S(=O)(=O)c1ccc(C(=O)N(CCCN(C)C)c2nc3ccc(F)cc3s2)cc1	GLP1R cytotox inconclusive, GLP-1R inv ag 5.62µM
CCOC(=O)[C@]12CCCC=C1N(Cc1cccc3ccccc13)C(=O)[C@H](CC(=O)N1CCC(c3ccccc3)CC1)C2	GLP-1R inv ag inconclusive
Cc1cc(OCC(=O)N(Cc2ccco2)C2CCS(=O)(=O)C2)cc(C)c1Cl (stereo unspecified)	ClpP mod 28.2µM, GLP-1R inv ag inconclusive
Cn1c(O)c(C2=c3ccccc3=NC2=O)sc1=Nc1ccc(Cl)cc1	D3 antag -63
Cc1ccc(-c2noc(CCC(=O)N3CCN(c4cc(C)ccc4C)CC3)n2)cc1	GLP-1R inv ag inconclusive
Cn1cc(CN2CCCC(C(=O)Nc3ccc(-c4cccc(F)c4)cc3)C2)cn1 (stereo unspecified)	GLP-1R inv ag 4.5µM
Cc1cccc(C)c1C(O)c1ncc(-c2cccc(F)c2)[nH]1 (stereo unspecified)	none
CCc1nc(N2CCN(C(=S)NCCCOC)CC2)c2c3c(sc2n1)CCCC3	GLP1R cytotox inconclusive, GLP-1R inv ag 11µM
O=C(c1ccccc1)c1nn(-c2ccccc2)c(=O)cc1C(F)(F)F	ClpP mod inconclusive, GLP-1R inv ag inconclusive
Cc1ccc(NC(=O)C2CCCN(c3ncnc4onc(C)c34)C2)c(Cl)c1 (stereo unspecified)	none (no result: D3 antag, GLP1R ag)
Cc1nn(CCc2nn[nH]n2)c2nc(-c3ccccc3)cc(C(F)(F)F)c12	GLP-1R inv ag inconclusive
O=C(c1ccc(Cl)nc1)N1CCN(C/C=C/c2ccccc2)CC1	none (no result: ClpP mod)
Cn1nnc2c(NCc3ccccc3)ncnc21	none (no result: D3 antag, GLP1R ag)
Nn1c(=O)[nH]c2ccccc2c1=O	none
Cc1ccc(N2C(=O)C(c3c(C)[nH]n(-c4ccccc4)c3=O)(C(F)(F)F)C3=C2CC(C)(C)CC3=O)cc1 (stereo unspecified)	D3 antag -75
CCN1C(=O)/C(=C/c2nc3ccccc3c(=O)n2-c2ccccc2)c2ccccc21	D3 antag inconclusive, GLP-1R inv ag 2µM
Cc1cccc2cc(CN(CCCO)C(=O)Nc3ccc(Cl)cc3)c(=O)[nH]c12	GLP-1R inv ag inconclusive
CC(C)Nc1ccc(-c2nc(-c3ccco3)no2)cc1[N+](=O)[O-]	none (no result: D3 antag, GLP1R ag)
COc1ccccc1NC(=O)CN1CCC(C(=O)c2ccc(F)cc2)CC1	D3 antag -70.3
CCCCCCCCN1C(=O)[C@H](CC(=O)N2CCCCC2)C[C@@]2(C(=O)OC)CCCCC=C12	GLP-1R inv ag inconclusive
CCc1ccc(N2C=C(C(=O)OC)C(c3cccc4ccccc34)C(C#N)=C2N)cc1 (stereo unspecified)	GLP-1R inv ag 1µM (no result: GLP1R ag)
CCOc1ccc(C2C(=O)N(C3CCCCCC3)CC(=O)N2Cc2ccccc2)cc1OC (stereo unspecified)	none (no result: D3 antag, GLP1R ag)
C[C@H]1CCC[C@]2(C)C[C@H]3OC(=O)C(CN4CCCCCC4)[C@H]3C=C12 (stereo partly specified)	GLP1R cytotox inconclusive, GLP-1R inv ag 11.2µM
CCS(=O)(=O)N1CC(=O)N(c2cc(Cl)ccc2C)C(C)(C(=O)NC2CCCCCC2)C1 (stereo unspecified)	none (no result: D3 antag, GLP1R ag)
CCN(CC)CCCNC(=O)CCC(=O)Nc1ccc2nc(N3CCC(C)CC3)cc(C)c2c1	GLP-1R inv ag 7.08µM
Cc1cc(C)cc(NC(=O)C2CCCN(C(=O)c3cnn(-c4ccccc4)c3-n3cccc3)C2)c1 (stereo unspecified)	GLP-1R inv ag 10µM (no result: D3 antag, GLP1R ag)
CC1(C)CC(=O)C(C=Nc2cc(C(=O)c3ccccc3)ccc2N)=C(O)C1	D3 antag -125, GLP-1R inv ag inconclusive (no result: ClpP mod)
CC1(C(=O)NCc2ccc(F)c(F)c2)Cc2c(-c3cccc(C(F)(F)F)c3)ccnc2O1 (stereo unspecified)	GLP-1R inv ag 10µM
O=C(NCc1ccc(Cl)cc1)c1nccnc1CO	none (no result: ClpP mod)
CCOC(=O)c1c(C)[nH]c(C)c1S(=O)(=O)N1CCC(C(=O)NCc2ccc(N(C)C)cc2)CC1	none (no result: D3 antag, GLP1R ag)
N#C/C(=C/c1ccc(Sc2nc3ccccc3[nH]2)o1)c1cccc(Br)c1	GLP-1R inv ag 10µM
COc1cc(O)c(C(CCN2CCN(c3ccccc3)CC2)c2ccc3c(c2)OCO3)c(OC)c1 (stereo unspecified)	D3 antag -107.7, GLP-1R inv ag inconclusive
CC(C)N(C(=O)CSc1nc2ccccc2n1Cc1ccccc1F)C(C)C	D3 antag inconclusive, GLP-1R inv ag 2.24µM
CCOC(=O)c1ccccc1NC(=O)Cn1ncc2c([nH]c3ccccc32)c1=O	none (no result: D3 antag, GLP1R ag)
O=C1CC(Sc2ncccn2)C(=O)N1c1ccccc1 (stereo unspecified)	none
O=C(/C=C/c1ccc(Cl)cc1Cl)Nc1cccc(S(=O)(=O)NC2=NCCCCC2)c1	GLP-1R inv ag 10µM
CCN1CCN(C(C(=O)NC2CCCCC2)c2cc3ccccc3o2)CC1 (stereo unspecified)	none
COc1cc(OC)c(NC(=O)Cn2c(=O)cc(C(F)(F)F)c3c(C)nn(C)c32)cc1Cl	none (no result: D3 antag, GLP1R ag)
COc1ccccc1C(=O)Nc1ccccc1OCc1cc(=O)n2ccccc2n1	none (no result: D3 antag, GLP1R ag)
N#CCCn1nc(-c2ccccc2)cc1-n1c(C(F)(F)F)nc2ccccc21	GLP-1R inv ag inconclusive
CCN1C(=O)[C@H]2[C@@H](c3ccc(-c4ccc(OC)cc4)c(OC)c3)N[C@@](Cc3ccccc3)(C(=O)OC)[C@H]2C1=O	ClpP mod 25µM
O=C1CN(C(=O)Nc2ccccc2Cl)C(c2ccccc2)c2c(sc3c2CCCC3)N1 (stereo unspecified)	none (no result: D3 antag, GLP1R ag)
COCc1c(Br)c(C)[nH]c(=O)c1C#N	ClpP mod 14µM
CC(=O)Nc1sc2c(c1CN1CCN(c3ccccn3)CC1)CCCC2	D3 antag -62.2
O=C(NCCN1CCC(n2c(=O)[nH]c3ccccc32)CC1)c1cc(F)cc(F)c1	D3 antag -101, GLP-1R inv ag inconclusive
CCOc1ccc(N=Nc2ccc(O)c3ncccc23)cc1	D3 antag -58 (no result: ClpP mod)
